Source: PubChem (National Center for Advancing Translational Sciences (NCATS))
CtBP-E1A inh – inhibitors of CtBP/E1A interaction. AlphaScreen GST-E1A/His-CtBP binding, 1536-well; active compounds read low. activity change, % (concentration not given with the values). actives 0.49% (n = 340,000). AID 651724; in the data active = activity change below about -65%; inconclusive = mostly about -30% to -63%
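Homogeneous bead-based format: GST-tagged E1A captured on glutathione donor beads, His-tagged CtBP on nickel acceptor beads; compounds precede bead addition by 2 h at 37 °C.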
DT40 TDP1 CPT – growth inhibition of DT40 Tdp1-/-;hTDP1 cells with camptothecin (screen for TDP1 inhibitors) | chicken DT40 Tdp1-/-;hTDP1 cells + 20 nM CPT, ATP luminescence, 48 h | Potency, µM (highest dose often 46.2 µM), without a hit: at the highest dose activity change, negative = growth inhibition, most hits filed as inhibitors | actives 12% (n = 420,000) | AID 686979; also: potency is read from the fitted curve at half-maximal effect; nearly all actives have a fitted effect of over 55% in size
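Chicken DT40 Tdp1-/- cells stably complemented with human TDP1 were seeded at 400 cells/well in medium containing 20 nM camptothecin, exposed to pin-transferred compounds, and grown at 37 °C for at least 48 hr. Viability was read as ATP luminescence.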
TDP1 block – TDP1 (human) enzyme inhibition; recombinant TDP1, AlphaScreen DNA substrate cleavage; Q9NUW8; Potency, µM (series often up to 130 µM), without a hit: at the highest dose activity change, negative = inhibition, actives largely listed as inhibitors; actives 0.28% (n = 350,000); also: potency is read from the fitted curve at half-maximal effect; nearly all actives have a fitted effect of over 40% in size
Target sequence (Q9NUW8 whole entry, looked up): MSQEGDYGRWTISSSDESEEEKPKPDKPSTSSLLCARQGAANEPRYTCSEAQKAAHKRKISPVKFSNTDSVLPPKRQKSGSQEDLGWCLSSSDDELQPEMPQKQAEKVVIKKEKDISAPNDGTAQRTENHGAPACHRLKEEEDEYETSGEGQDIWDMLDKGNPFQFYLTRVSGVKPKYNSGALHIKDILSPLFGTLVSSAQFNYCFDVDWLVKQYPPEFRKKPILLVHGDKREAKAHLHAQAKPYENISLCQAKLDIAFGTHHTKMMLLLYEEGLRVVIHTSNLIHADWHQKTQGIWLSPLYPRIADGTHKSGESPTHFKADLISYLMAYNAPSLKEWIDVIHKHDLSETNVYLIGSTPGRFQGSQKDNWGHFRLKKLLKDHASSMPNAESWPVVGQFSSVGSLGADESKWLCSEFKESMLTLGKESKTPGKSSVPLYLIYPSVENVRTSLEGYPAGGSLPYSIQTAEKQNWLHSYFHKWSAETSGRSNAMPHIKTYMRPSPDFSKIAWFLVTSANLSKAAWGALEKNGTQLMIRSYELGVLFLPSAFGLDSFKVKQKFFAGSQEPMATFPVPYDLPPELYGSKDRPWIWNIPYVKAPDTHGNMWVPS
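Tdp1 1 nM final; 15 min RT w/ cpd; substrate 15 nM, 5 min; beads 10 ug/ml, 10 min; AlphaScreen read. Neg ctrl: no enzyme.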
TDP1 cell noCPT – qHTS for Inhibitors of human tyrosyl-DNA phosphodiesterase 1 (TDP1): qHTS in cells in absence of CPT | DT40 Tdp1-/- hTDP1 cells, no CPT, ATP luminescence, 48 h | AID 686978, 2013 | actives 15% (n = 420,000) | Potency, µM (doses to about 46.2 µM), without a hit: at the highest dose activity change, negative = growth inhibition, actives largely listed as inhibitors; also: potency is read from the fitted curve at half-maximal effect; nearly all actives have a fitted effect of over 55% in size
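Seeded 400 DT40-hTDP1 cells/well (vehicle DMSO, no 20 nM CPT); pinned compounds; ≥48 hr at 37 °C; CellTiter-Glo luminescence as viability measure.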
Six1-Eya2 blk – inhibitors of human Six1/Eya2 interaction; Q15475+O00167; activity change, % (test concentration not listed); AlphaScreen GST-Six1/His-Eya2 binding, biochemical; active compounds read low; actives 0.56% (n = 360,000); in the data active = activity change below about -65%; inconclusive = mostly about -30% to -63%
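Compounds are tested against tagged Six1 and Eya2 proteins bridged by glutathione donor and nickel acceptor beads; after a one-hour incubation at 37 °C without light, AlphaScreen emission is recorded.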
IL-1B inflam inh – blocks inflammasome-driven IL-1 beta release; activity change, % at 57.5 µM; THP-1 LPS/ATP IL-1B secretion, AlphaLISA, 16 h; active compounds read low; AID 743279; actives 4.7% (n = 360,000); in the data active = activity change below about -50%; inconclusive = mostly about -30% to -49%
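Secreted IL-1B measured by AlphaLISA bead assay after 16 h compound exposure of THP-1 cells; compounds (final up to 57.5 uM) added 1 h before LPS (250 ng/mL) and ATP (1.25 mM) stimulation; lower signal means less secretion.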
* = called active by the depositor; ? = inconclusive; . = no result given; [ ] = another dose, or the depositor's remark. Hits are enriched below; roughly 18% of the tested compounds scored in any of these assays. Unless noted, calls follow the shape of the dose curve; as a rule, active = well fitted curve in the direction sought with a large enough effect; inconclusive = small, poorly fitted or top-dose-only effect, or another doubt; inactive = no such curve, though single readings can be large; an effect the other way counts as inactive or inconclusive. % is scaled to controls: 0 for no effect and ±100 for the full control effect.

SMILES	CtBP-E1A inh	DT40 TDP1 CPT	TDP1 block	TDP1 cell noCPT	Six1-Eya2 blk	IL-1B inflam inh
CCN(CC)S(=O)(=O)c1cc(NC(=O)Cc2n[nH]c(=O)c3ccccc23)ccc1C	1	?	0%	13µM*	1	-10
Cc1cccc(C)c1NC(=O)CN(Cc1ccccc1)Cc1ccccc1	2	?	.	21µM*	11	-1
Clc1ccc(-c2cc(C3CCNCC3)[nH]n2)cc1	-4	23µM*	1%	26µM*	4	?
CCOc1ccc(CN2CCc3nc(N4CCN(c5ccccc5OC)CC4)ncc3C2)cc1OC	.	9.2µM*	9%	10µM*	.	.
O=C1N=C(N2C=CC(=C3C=CNC=C3)C=C2)/C(=C/N=NC(=O)c2ccccc2O)S1	-26	-14%	9%	14%	-19	0
COc1ccc(S(=O)(=O)N2CCN(c3nc(-c4cccnc4)nc4ccccc34)CC2)cc1	-9	18µM*	3%	8.2µM*	-6	-22
COc1cc(C(=O)OCC(=O)N2c3ccccc3NC(=O)C2(C)C)ccc1OCC(C)C	-4	?	.	?	-5	-81*
COc1ccc(S(=O)(=O)N2CCOCC2)cc1NC(=O)CN1CCCCCC1	13	5%	-2%	?	5	15
CC(=O)Nc1ccc(S(=O)(=O)N2CCN=C2SCc2ccc(F)cc2)cc1	7	18µM*	0%	26µM*	7	-15
CC(=O)N1CCOc2ccc(S(=O)(=O)N3CCCCC3)cc21	1	0%	-5%	20%	1	2
O=C1C2C3C=CC([C@@H]2C(=O)N1Cc1cccnc1)C31CC1 (stereo not given in full)	7	-13%	2%	-2%	-2	-5
CCc1nn(C(CC)C(=O)NCCCN2CC(C)CC(C)C2)c(=O)c2cc3oc(C)cc3n12 (stereo not given)	2	16µM*	1%	?	-4	-10
CCN1CCN(CCCNC(=O)Cn2nc(C)n3c(cc4cc(C)ccc43)c2=O)CC1	.	-12%	-1%	-23%	.	.
CCN(CC)c1ccc(/C=C/C2=C3C=CC=CC3NC=C2)cc1 (stereo not given)	.	?	.	14µM*	.	.
O=C1c2ccccc2C2=Nc3ccccc3SC(c3cccc(F)c3)C12 (stereo not given)	-4	16µM*	11%	16µM*	?	-7
Cc1ccc(C(=O)NCC(c2ccco2)N2CCc3ccccc32)cc1 (stereo not given)	-6	10µM*	6%[0.505 µM]	13µM*	-13	?
O=C(NCCC(=O)N(CCc1ccccc1)Cc1ccccc1)c1ccccc1Cl	-1	?	-14%	23µM*	7	-19
CC(C)NC(=O)Nc1ccc2c(c1)N(C)C(=O)c1ccccc1S2	.	?	11%	-29%	.	.
O=C(Nc1c(C(=O)N2CCC(N3CCCCC3)CC2)oc2ccccc12)c1ccc(F)cc1	-3	?	2%	?	0	?
CCCC(=O)Nc1ccc2c(c1)nc(CN1CCN(C(=O)OCC)CC1)n2CC	8	3.7µM*	.	2.3µM*	0	75
O=C(c1cccc(F)c1)N1CCC[C@@]2(CCN(Cc3ccncc3)C2)C1	.	9%	.	-21%	.	.
CCN1CCN(S(=O)(=O)c2ccc(S(=O)(=O)NCC3CCCO3)cc2)CC1 (stereo not given)	7	3%	2%	-2%	6	-2
CC(=O)c1ccc(S(=O)(=O)NCCC(=O)NCCc2c[nH]c3ccccc23)cc1	-3	?	3%	?	-7	0
N#C/C(=N\Nc1ccc(Cl)cc1)C(=O)c1ccccc1	-6	9.2µM*	10%	10µM*	-17	-52*
Cc1cccc(Oc2ccc(NC(=O)CCC(=O)OCC(=O)c3ccc(Br)cc3)cc2)c1C	.	13µM*	.	12µM*	.	.
SMILES	CtBP-E1A inh	DT40 TDP1 CPT	TDP1 block	TDP1 cell noCPT	Six1-Eya2 blk	IL-1B inflam inh
S=c1[nH]nc(-c2cc(-c3ccccc3)n[nH]2)n1/N=C/c1ccc(Cl)c(Cl)c1	-16	?	79µM*	?	-16	63
CC1(C(=O)Nc2ccccc2)CCN1C(=O)C1(c2ccccc2)CC1 (stereo not given)	6	?	.	-24%	-1	8
CCCCC(=O)Nc1ccc(Br)cn1	4	5%	-4%	-2%	0	-14
Clc1ccc(-c2c[n+](Cc3ccc(Cl)cc3Cl)c3n2CCCCC3)cc1	-2	1.2µM*	2%	1.2µM*	-5	-81*
COc1ccc(/C=C/c2n[nH]c(=O)c(C#N)c2C)cc1	-1	4%	-3%	?	-1	-97*
Cc1ccc(N(C(=O)c2ccccc2Cl)C2=NC(C)CS2)c(C)c1 (stereo not given)	.	?	1%	18µM*	-1	41
CCOc1ccc(CC(=O)NCc2ccc3c(c2)CCN3C(=O)c2ccccc2)cc1OCC	.	16µM*	1%	?	.	.
COc1cccc(C(=O)NN2c3ccccc3CCc3ccccc32)c1	-13	21µM*	1%	10µM*	8	9
CCCCn1c(Nc2ccccc2)nc2ccccc21	-11	-7%	5%	-19%	12	-16
CCCC(=O)Nc1cc(C)c(NC(=O)c2cccs2)cn1	7	3%	2%	2%	1	-25
Cc1cc(C)cc(NC(=O)C2CCCN(S(=O)(=O)c3cccc4nsnc34)C2)c1 (stereo not given)	.	18µM*	0%	16µM*	.	.
CC(C)[C@H](NS(=O)(=O)c1ccc2c(c1)OCCO2)C(=O)OCC(=O)Nc1cc(Cl)ccc1Cl	-2	?	3%	29µM*	-1	30
Cc1cccc(NC(=O)CCN2CCN(C/C=C/c3ccccc3)CC2)c1	-13	?	-1%	21µM*	-7	-77*
Cc1ccc(/C=C/C(=O)O)cc1S(=O)(=O)N(CCO)CCO	2	4%	-4%	3%	1	-15
COc1ccc(C(C)(O)c2nc(-c3ccc(F)cc3OC)cs2)cc1 (stereo not given)	10	8.2µM*	.	10µM*	1	46
